This note sets out measurements from publication PMC5540273 (PLoS ONE, 2017).

SMILES strings stand for the structures.

Test systems include PIM1; PIM2; PIM3; PIP5K1A; PIP5K1C; PIP5K2B; PKMYT1; PKN1; PKN2; PLK1; PLK2; PLK3; PLK4; PRKCD; PRKCE; PRKCH; PRKCI.
What all share (details): concentration: 1 μM, replicates: in singlicate; n = 1
The subject of a further experiment is T1, PIP5K2C.
T1 construct: gene PIP4K2C

The subject of another experiment is T2, PKAC-alpha.
T2 construct: gene PRKACA

The test system of the next experiment is T3, PKAC-beta.
T3 construct: gene PRKACB
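Note: KINOMEscan kinase panel screen.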

In the case of `Cc1cc(NCC(c2ccccc2)c2ccccc2)nc(NCc2ccc(C(F)(F)F)cc2)n1` [GW497681], the “%Inh” value with PIM1 amounted to 12%; in the experiment with PIM2, 0%; with PIM3, 0%; with PIP5K1A it was 0%; in the experiment with PIP5K1C it was 53%; with PIP5K2B, 8%. For the same compound, the “%Inh” value in the experiment on PIP5K2C, in the experiment with PKAC-alpha, with PKAC-beta, in the experiment with PKMYT1, with PKN1 and in the experiment on PKN2 was 0% in each case. The “%Inh” value in the experiment on PLK1 is 0%; in the experiment on PLK2 it was 0%; in the experiment with PLK3 it was 0%; with PLK4, 3%; with PRKCD, 0%; with PRKCE, 0%. Moreover, the “%Inh” value is given as 0% with PRKCH and 2% in the experiment on PRKCI.

As for `COc1ccc(CNC(=O)NC2CCN(c3ccnc(Nc4cc(OC)c(OC)c(OC)c4)n3)C2)cc1` (centres unmarked) [GSK1379748], the “%Inh” value in the experiment on PIM1 came out at 7%; in the experiment on PIM2 it was 0%; in the experiment with PIM3, 0%; with PIP5K1A, 36%; in the experiment with PIP5K1C, 73%; in the experiment with PIP5K2B it was 7%. Also, the “%Inh” value in the experiment on PIP5K2C was found to be 87%; with PKAC-alpha, 0%; in the experiment with PKAC-beta, 0%; in the experiment on PKMYT1 it was 3%; in the experiment on PKN1, 0%; in the experiment on PKN2, 0%. Moreover, the “%Inh” value in the experiment on PLK1 is given as 0%; in the experiment on PLK2 it was 0%; in the experiment on PLK3, 0%; in the experiment on PLK4, 19%; in the experiment with PRKCD it was 0%; in the experiment on PRKCE, 14%. Further, the “%Inh” value in the experiment on PRKCH is recorded as 0%; in the experiment with PRKCI, 30%.

Turning to `COC(=O)c1c(-c2ccccc2)c2cc(C(=O)O)ccc2c(=O)n1Cc1ccccc1`, the “%Inh” value in the experiment with PIM1 came to 0%; in the experiment on PIM2, 0%; with PIM3 it was 0%; in the experiment on PIP5K1A it was 18%; with PIP5K1C it was 17%; in the experiment with PIP5K2B it was 22%. Also, the “%Inh” value in the experiment with PIP5K2C came to 13%; with PKAC-alpha it was 0%; in the experiment with PKAC-beta, 24%; with PKMYT1, 0%; with PKN1 it was 0%; in the experiment on PKN2, 0%. Also, the “%Inh” value in the experiment with PLK1 was 0%; in the experiment with PLK2, 12%; with PLK3 it was 0%; with PLK4 it was 11%; in the experiment with PRKCD, 0%; in the experiment on PRKCE, 0%. The results for the “%Inh” value in the experiment on PRKCH and in the experiment with PRKCI were 4% and 0%, respectively.

`CC(=O)Nc1nc2cnc(Nc3cc(NC(=O)c4cccc(CCC#N)c4)ccc3C)nc2s1`: the “%Inh” value with PIM1 was 5%; in the experiment with PIM2, 19%; with PIM3 it was 9%; in the experiment with PIP5K1A, 13%; in the experiment on PIP5K1C it was 0%; in the experiment on PIP5K2B, 45%. Besides, the “%Inh” value in the experiment with PIP5K2C is given as 4%; in the experiment on PKAC-alpha, 15%; in the experiment on PKAC-beta, 0%; in the experiment with PKMYT1, 0%; in the experiment with PKN1 it was 12%; with PKN2, 0%. Further, the “%Inh” value was determined as 0% in the experiment on PLK1; 8% with PLK2; 14% in the experiment with PLK3; 9% in the experiment with PLK4; 8% in the experiment with PRKCD; 0% with PRKCE. In addition, the entries for the “%Inh” value in the experiment on PRKCH and in the experiment on PRKCI were 0% and 32%, respectively.

Take `CC(C)(C)c1ccc(C(=O)Nc2cn3cc(-c4cccnc4)ccc3n2)cc1`: the “%Inh” value stood at 32% in the experiment with PIM1; 12% in the experiment with PIM2; 44% in the experiment on PIM3; 0% with PIP5K1A; 17% in the experiment with PIP5K1C; 18% with PIP5K2B. Besides, the “%Inh” value is 53% with PIP5K2C; 13% in the experiment with PKAC-alpha; 33% with PKAC-beta; 19% in the experiment on PKMYT1; 25% in the experiment with PKN1; 22% with PKN2. In addition, the “%Inh” value is 0% in the experiment on PLK1; 16% with PLK2; 24% with PLK3; 15% in the experiment with PLK4; 36% with PRKCD; 4% with PRKCE. Besides, the “%Inh” value in the experiment on PRKCH is reported as 0%; in the experiment on PRKCI, 26%.

For `COc1ccc(C2=C(Nc3cccc(C(=O)O)c3)C(=O)NC2=O)cc1` [SB-390765], the “%Inh” value in the experiment on PIM1 was found to be 5%; in the experiment on PIM2, 6%; with PIM3, 11%; in the experiment with PIP5K1A, 13%; in the experiment with PIP5K1C it was 4%; in the experiment with PIP5K2B, 16%. Further, the “%Inh” value with PIP5K2C is listed as 0%; in the experiment on PKAC-alpha, 12%; with PKAC-beta it was 25%; in the experiment on PKMYT1 it was 0%; with PKN1 it was 18%; in the experiment on PKN2, 7%. Also, the “%Inh” value in the experiment with PLK1 came out at 21%; with PLK2, 48%; in the experiment on PLK3 it was 21%; in the experiment on PLK4, 2%; in the experiment on PRKCD, 5%; in the experiment on PRKCE it was 25%. The “%Inh” value turned out to be 4% in the experiment with PRKCH and 47% in the experiment on PRKCI.

For the compound `COc1ccc2nc(-c3cccc(C)n3)nc(Nc3ccncc3)c2c1` [GSK204919], the “%Inh” value in the experiment on PIM1 is reported as 0%; with PIM2, 0%; with PIM3 it was 0%; in the experiment with PIP5K1A it was 4%; in the experiment with PIP5K1C, 28%; in the experiment on PIP5K2B, 0%. In addition, the “%Inh” value in the experiment with PIP5K2C was found to be 0%; with PKAC-alpha, 3%; with PKAC-beta, 0%; in the experiment with PKMYT1, 1%; in the experiment on PKN1, 3%; in the experiment on PKN2 it was 0%. Also, the “%Inh” value in the experiment with PLK1, in the experiment with PLK2, in the experiment on PLK3, in the experiment on PLK4, with PRKCD and in the experiment on PRKCE was 0% throughout. In addition, the “%Inh” value in the experiment on PRKCH stood at 30%; with PRKCI, 31%.

For `Fc1cc(Cl)ccc1Nc1ccnc2cc(I)ccc12` [GW551191], the “%Inh” value is 22% in the experiment on PIM1; 0% in the experiment with PIM2; 6% with PIM3; 0% in the experiment with PIP5K1A; 30% in the experiment with PIP5K1C; 0% in the experiment on PIP5K2B. Also, the “%Inh” value came to 10% with PIP5K2C; 0% in the experiment on PKAC-alpha; 0% in the experiment on PKAC-beta; 1% in the experiment with PKMYT1; 17% in the experiment on PKN1; 0% with PKN2. Moreover, the “%Inh” value with PLK1 was 0%; in the experiment on PLK2, 0%; in the experiment on PLK3, 0%; with PLK4 it was 1%; with PRKCD it was 0%; with PRKCE, 10%. Further, the entries for the “%Inh” value with PRKCH and in the experiment on PRKCI were 2% and 16%, respectively.

As to `O=C(Nc1n[nH]c2nc(-c3nccs3)c(Br)cc12)C1CCCC1` [SB-742609], the “%Inh” value with PIM1 stood at 0%; in the experiment on PIM2, 0%; with PIM3, 0%; in the experiment on PIP5K1A, 0%; in the experiment on PIP5K1C it was 36%; in the experiment on PIP5K2B, 0%. For the same compound, the “%Inh” value is recorded as 0% in the experiment with PIP5K2C; 0% in the experiment on PKAC-alpha; 0% in the experiment on PKAC-beta; 14% in the experiment on PKMYT1; 0% in the experiment with PKN1; 0% in the experiment on PKN2. For the same compound, the “%Inh” value was 0% in the experiment with PLK1; 0% in the experiment on PLK2; 0% in the experiment with PLK3; 0% in the experiment with PLK4; 5% in the experiment on PRKCD; 0% with PRKCE. The “%Inh” value in the experiment with PRKCH is recorded as 2%; in the experiment with PRKCI, 12%.

As for `COc1cc2ncnc(Nc3ccc4nc(-c5ccccc5)[nH]c4c3)c2cc1OC.Cl` [GW282450], the “%Inh” value in the experiment on PIM1 worked out at 0%; with PIM2, 0%; with PIM3 it was 0%; in the experiment on PIP5K1A, 6%; in the experiment on PIP5K1C it was 54%; in the experiment on PIP5K2B it was 3%. Moreover, the “%Inh” value with PIP5K2C came out at 11%; with PKAC-alpha, 6%; with PKAC-beta, 0%; in the experiment with PKMYT1, 10%; with PKN1 it was 0%; in the experiment with PKN2, 0%. For the same compound, the “%Inh” value with PLK1 worked out at 9%; in the experiment with PLK2, 0%; in the experiment with PLK3, 0%; in the experiment with PLK4 it was 94.5%; with PRKCD, 14%; with PRKCE, 17%. The “%Inh” value stood at 0% in the experiment on PRKCH and 31% with PRKCI.
